The test system of experiment [1] is Wnt5a (protein binding on small-molecule microarray). Kind of experiment: Wnt5a binders on small-molecule microarray, primary screen, biophysical, 635/667 nm fluorescence (AID 1142).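 Also: fluorescence read at 667 nm with signal to noise per printed feature.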 The note with it: 635 nm fluorescence, higher = more signal.
The nature of experiment [2]: cell viability in Huh7 cells, primary screen, cytotoxicity control for HCV replication inhibitor project, CellTiter-Glo luminescence, basal, 48 h (AID 1143).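 Also: Huh7 hepatoma cells carrying a hepatitis C replication reporter with no stimulus; test concentration not given here.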 The note with it: Huh7 HCV replicon, higher = more signal, called active from +8 up or from −8 down. On the technique in general: Cellular ATP, detected with luciferase, serves as a proxy for viable cell number.
The nature of experiment [3]: P. aeruginosa biofilm formation inhibitors, primary screen, PAO1 strain, BacTiter-Glo luminescence, LB-PBS (AID 1144). The note with it: 12 h, higher = more signal.
The nature of experiment [4]: CREB reporter modulators without forskolin, primary screen, cell-based, PC12, CRE-LacZ reporter, unstimulated (AID 1145). The note with it: no forskolin, luminescence, 4.5 h, higher = more signal, called active from +8 up or from −8 down.
A short description of experiment [5]: CREB reporter modulators under forskolin, primary screen, cell-based, PC12, CRE-LacZ reporter, forskolin-stimulated (AID 1146).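 Also: PC12 cells with 6xCRE LacZ reporter stimulated by forskolin 10 µM; beta-galactosidase reporter signal reflecting CREB driven transcription.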 The note with it: luminescence, 4.5 h, higher = more signal, called active from +8 up or from −8 down.
Experiment [6] has as its target Streptavidin (Streptomyces avidinii) (UniProt P22629). Kind of experiment: streptavidin binders on small-molecule microarray, primary screen, artefact control for SMM compound annotation, biophysical, 635/667 nm fluorescence (AID 1147).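 Also: signal reflects streptavidin binding to arrayed compounds as a control protein.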 As to conditions: streptavidin binding, higher = more signal.
Experiment [7] is described as follows: small-molecule binders of probe aInhba, primary screen, biochemical, small-molecule microarray, 635/667 nm fluorescence (AID 1148).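 Also: score merges 667nm spot fluorescence with signal-to-noise for antibody binding to printed compounds.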 As to conditions: higher = more signal.
The target in experiment [8] is Torsin-1A (Homo sapiens) (UniProt O14656). In words: torsin A binders from cell lysate, primary screen, small-molecule microarray, wild-type, 635/667 nm (AID 1149). As to conditions: COS7 hTOR1A-WT lysate, 635 nm fluorescence, higher = more signal.
Torsin-1A (Homo sapiens), sequence (O14656 whole entry, looked up): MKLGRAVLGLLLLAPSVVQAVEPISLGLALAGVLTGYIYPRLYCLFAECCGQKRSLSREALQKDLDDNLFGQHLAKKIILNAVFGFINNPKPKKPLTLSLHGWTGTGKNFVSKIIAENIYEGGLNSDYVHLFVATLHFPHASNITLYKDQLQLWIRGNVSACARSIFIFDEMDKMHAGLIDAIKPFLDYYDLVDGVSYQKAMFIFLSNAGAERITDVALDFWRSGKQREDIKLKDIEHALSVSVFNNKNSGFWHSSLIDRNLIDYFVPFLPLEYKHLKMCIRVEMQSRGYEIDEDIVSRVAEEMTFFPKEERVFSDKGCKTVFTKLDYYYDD
The target is the same in experiment [9]. In words: small-molecule binders of mutant TOR1A in lysate, primary screen, cell lysate, small-molecule microarray, COS7 lysate, 635/667 nm fluorescence (AID 1150).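 Also: score pools 667 nm emission and signal to noise measuring lysate protein binding.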 As to conditions: COS7 hTOR1A mutant lysate, 635 nm fluorescence, higher = more signal.
Experiment [10] deals with Sonic hedgehog protein (Shh). In words: small-molecule binders of Shh protein, primary screen, biochemical, small-molecule microarray, 635/667 nm fluorescence (AID 1151).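 Also: Shh protein binding to compounds spotted on small-molecule microarray slides; score combines spot fluorescence intensity with signal-to-noise across triplicate slides.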 As to conditions: small-molecule microarray binding, 635 nm fluorescence; higher = more signal.
Experiment [11] in a line: E. coli DRC41 culture turbidity changes, primary screen, E. coli filamentation inducer project, strain DRC41, OD650, 48 h (AID 1152).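 Also: E. coli MC1000 strain DRC41 lacking acrAB efflux pump and sulA.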 The note with it: E. coli DRC41 (acrAB sulA), higher = more signal, called active from +8 up or from −8 down.
Experiment [12] is described as follows: small-molecule binders of probe aLefty1, primary screen, biochemical, small-molecule microarray, 635/667 nm fluorescence (AID 1153).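 Also: score merges spot fluorescence with signal-to-noise ratio from the scanned slide images.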 As to conditions: higher = more signal.
Experiment [13] in a line: PSAC antagonists in infected red cells, primary screen, cell-based, P. falciparum Indochina, OD700, 1 h (AID 1154). As to conditions: P. falciparum Indochina infected RBC osmotic lysis, higher = more signal, called active from +8 up or from −8 down.
Experiment [14] can be described thus: PSAC antagonists in infected red cells, primary screen, cell-based, P. falciparum Indochina, OD700, 2 h (AID 1155).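 Also: lysis reports solute entry through the parasite surface anion channel PSAC; channel blockers reduce lysis of infected cells.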 As to conditions: P. falciparum Indochina infected erythrocytes, osmotic lysis OD700; higher = more signal, called active from +8 up or from −8 down.
The nature of experiment [15]: osmotic lysis modulators in infected erythrocytes, primary screen, PSAC antagonist project, cell-based, P. falciparum Indochina, OD700, 3 h (AID 1156). The note with it: higher = more signal, called active from +8 up or from −8 down.
The nature of experiment [16]: PSAC antagonists in infected red cells, primary screen, cell-based, P. falciparum Indochina, OD700, 18 h (AID 1157). As to conditions: P. falciparum Indochina infected erythrocytes, osmotic lysis OD700, 18 h; higher = more signal, called active from +8 up or from −8 down.
The nature of experiment [17]: modulators of S6 phosphorylation in cells, primary screen, cell-based, A549, cytoblot, luminescence, serum-stimulated (AID 1158).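 Also: serum-stimulated A549 lung adenocarcinoma cells; signal is phosphorylated S6 detected by cytoblot immunostaining with HRP secondary.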 As to conditions: A549 phospho-S6 cytoblot, 5 h, higher = more signal.
Experiment [18] concerns the target NADPH oxidase 2 (Homo sapiens) (UniProt P04839). In words: NOX2-dependent H2O2 signal modulators, primary screen, NOX inhibitor project, cell-based, HEK293-NOX2, PMA-stimulated, Amplex Red fluorescence (AID 1159). Also: test concentration not given here. The note with it: 45 min, higher = more signal, called active from +8 up or from −8 down.
Experiment [19] addresses NADPH oxidase 4 (Homo sapiens) (UniProt Q9NPH5). In words: NOX4-dependent H2O2 signal modulators, primary screen, NOX inhibitor project, cell-based, HEK293-NOX4, tetracycline-induced, Amplex Red fluorescence (AID 1160). As to conditions: 45 min, higher = more signal, called active from +8 up or from −8 down.
Experiment [20] addresses NADPH oxidase 5 (Homo sapiens) (UniProt Q96PH1). In words: NOX5-dependent H2O2 signal modulators, primary screen, NOX inhibitor project, cell-based, HEK293-NOX5, Amplex Red fluorescence (AID 1161). As to conditions: HEK293-NOX5, ionomycin, 45 min, higher = more signal.

The source made the active and inactive calls. Unless noted, no rule for the calls is given here.

NADPH oxidase 5 (Homo sapiens), sequence (Q96PH1 whole entry, looked up): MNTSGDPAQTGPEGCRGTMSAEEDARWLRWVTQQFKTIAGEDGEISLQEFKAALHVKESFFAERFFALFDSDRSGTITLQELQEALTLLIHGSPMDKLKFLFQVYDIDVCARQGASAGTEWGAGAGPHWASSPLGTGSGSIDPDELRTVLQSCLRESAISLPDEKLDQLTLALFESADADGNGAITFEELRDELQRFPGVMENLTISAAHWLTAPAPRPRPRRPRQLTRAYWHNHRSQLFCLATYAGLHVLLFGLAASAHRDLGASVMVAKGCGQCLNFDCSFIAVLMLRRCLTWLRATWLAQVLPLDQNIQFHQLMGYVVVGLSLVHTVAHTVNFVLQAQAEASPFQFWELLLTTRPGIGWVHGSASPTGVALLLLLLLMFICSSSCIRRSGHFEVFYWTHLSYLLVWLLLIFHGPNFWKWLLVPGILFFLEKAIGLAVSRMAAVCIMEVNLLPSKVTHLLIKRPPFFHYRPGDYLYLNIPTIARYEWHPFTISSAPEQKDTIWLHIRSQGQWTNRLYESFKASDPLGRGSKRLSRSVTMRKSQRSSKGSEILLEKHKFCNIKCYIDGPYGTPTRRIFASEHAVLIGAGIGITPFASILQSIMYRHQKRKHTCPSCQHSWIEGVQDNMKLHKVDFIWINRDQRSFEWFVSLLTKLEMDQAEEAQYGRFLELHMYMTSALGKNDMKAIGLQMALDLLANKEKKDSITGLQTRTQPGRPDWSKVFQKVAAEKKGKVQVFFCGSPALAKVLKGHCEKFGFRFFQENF
NADPH oxidase 2 (Homo sapiens), sequence (P04839 whole entry, looked up): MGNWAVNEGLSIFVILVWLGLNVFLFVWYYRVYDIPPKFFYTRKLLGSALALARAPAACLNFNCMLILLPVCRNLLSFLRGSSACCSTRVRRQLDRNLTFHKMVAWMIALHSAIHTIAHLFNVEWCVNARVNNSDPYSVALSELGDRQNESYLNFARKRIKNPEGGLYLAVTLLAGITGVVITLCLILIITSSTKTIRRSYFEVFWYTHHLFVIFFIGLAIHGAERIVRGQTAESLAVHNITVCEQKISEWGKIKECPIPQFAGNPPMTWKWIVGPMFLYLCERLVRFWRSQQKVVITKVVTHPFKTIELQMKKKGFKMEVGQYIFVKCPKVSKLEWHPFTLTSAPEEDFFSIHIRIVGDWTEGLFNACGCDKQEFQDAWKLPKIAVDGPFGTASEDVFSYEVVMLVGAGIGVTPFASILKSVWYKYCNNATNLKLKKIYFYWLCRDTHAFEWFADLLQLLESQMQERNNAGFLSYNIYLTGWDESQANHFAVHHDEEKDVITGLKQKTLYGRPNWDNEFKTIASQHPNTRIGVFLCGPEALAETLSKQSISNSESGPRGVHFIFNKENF
Streptavidin (Streptomyces avidinii), sequence (P22629 whole entry, looked up): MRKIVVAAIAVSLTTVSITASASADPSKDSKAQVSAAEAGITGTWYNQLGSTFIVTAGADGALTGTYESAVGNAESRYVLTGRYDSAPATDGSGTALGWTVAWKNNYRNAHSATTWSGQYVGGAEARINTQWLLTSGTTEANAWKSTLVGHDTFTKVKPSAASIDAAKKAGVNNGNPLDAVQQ
NADPH oxidase 4 (Homo sapiens), sequence (Q9NPH5 whole entry, looked up): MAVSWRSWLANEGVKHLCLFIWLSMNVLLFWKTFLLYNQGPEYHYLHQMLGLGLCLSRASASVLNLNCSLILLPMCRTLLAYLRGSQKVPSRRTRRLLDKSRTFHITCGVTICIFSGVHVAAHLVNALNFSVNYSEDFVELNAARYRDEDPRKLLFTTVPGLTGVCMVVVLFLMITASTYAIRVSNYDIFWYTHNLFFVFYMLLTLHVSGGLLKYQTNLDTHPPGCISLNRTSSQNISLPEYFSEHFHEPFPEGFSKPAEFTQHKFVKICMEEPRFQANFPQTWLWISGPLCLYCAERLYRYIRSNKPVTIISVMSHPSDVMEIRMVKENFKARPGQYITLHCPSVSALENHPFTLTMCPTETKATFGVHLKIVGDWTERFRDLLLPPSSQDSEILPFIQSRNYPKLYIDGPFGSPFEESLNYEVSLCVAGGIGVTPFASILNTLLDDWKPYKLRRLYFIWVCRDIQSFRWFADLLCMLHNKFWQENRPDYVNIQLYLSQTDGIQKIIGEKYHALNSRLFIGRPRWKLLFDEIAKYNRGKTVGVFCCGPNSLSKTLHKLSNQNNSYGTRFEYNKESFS

Take `CCCCN1CC=CC23O[C@@H]4/C=C\CCCOC(=O)C4[C@H]2C(=O)N(CCO)[C@@H]3C1=O` (stereo not given in full): the composite z-score is -0.703 in [1]; -1.6 in experiment [6]; -0.128 in experiment [7]; -2.13 in the experiment with Torsin-1A (Homo sapiens) [8]; -1.59 with Torsin-1A (Homo sapiens) [9]; -0.214 in experiment [10]. For the same molecule, the composite z-score in [12] was -0.297. Moreover, the z-score was -0.211 (inactive) in experiment [2]; -1.29 (inactive) in experiment [3]; -0.48 (inactive) in [4]; -0.681 (inactive) in experiment [5]; 1.18 (inactive) in experiment [11]; 0.978 (inactive) in experiment [13]. The z-score was 1.05 (inactive) in [14]; 0.504 (inactive) in [15]; 0.628 (inactive) in experiment [16]; -0.246 in experiment [17]; 1.28 (inactive) in experiment [18]; 0.314 (inactive) in experiment [19]. Also, the z-score in [20] was 1.5.
As to `NCCCCCCNC(=O)[C@@H]1C[C@@H]2C(=O)N[C@@H](CCCCN)C(=O)N2[C@@H]1c1ccc(O)cc1`, the composite z-score in [1] is 0.0704; in experiment [6], -0.865; in [7], 0.033; with Torsin-1A (Homo sapiens) [8], 0.822; with Torsin-1A (Homo sapiens) [9] it was 1.03; in [10] it was 1.62. The molecule further displayed a composite z-score in experiment [12] of 0.614. Also, the z-score is -2.28 (inactive) in experiment [2]; -0.611 (inactive) in experiment [3]; -1.35 (inactive) in experiment [4]; -0.965 (inactive) in experiment [5]; 0.264 (inactive) in [11]; 1.11 (inactive) in [13]. The z-score in experiment [14] was -1.03 (inactive); in experiment [15], -2.05 (inactive); in [16], -1.85 (inactive); in [17], 0.0189; in experiment [18], -1.77 (inactive); in [19], -1.06 (inactive). Also, the z-score in [20] is -3.51.
For `C=CC[C@@]1(C(=O)NCCCOC)N=C(c2ccc(OCCCO)cc2)O[C@@H]1c1ccccc1`, the composite z-score in experiment [1] is 0.452; in experiment [6], 0.428; in experiment [7] it was 0.771; in the experiment with Torsin-1A (Homo sapiens) [8], 0.478; with Torsin-1A (Homo sapiens) [9] it was 1.3; in experiment [10], -0.499. The molecule further showed a composite z-score in [12] of 0.611. Further, the z-score in experiment [2] was -1.92 (inactive); in [3], 0.305 (inactive); in [4], 1.51 (inactive); in [5], -0.68 (inactive); in [11] it was 1.3 (inactive); in experiment [13] it was 21.7 (active). Moreover, the z-score is 7.55 (inactive) in experiment [14]; 1.32 (inactive) in [15]; 0.406 (inactive) in [16]; 1.54 in experiment [17]; -0.393 (inactive) in experiment [18]; 0.523 (inactive) in [19]. In experiment [20], this molecule showed a z-score of 0.754.
For the molecule `O=c1cccc(-c2ccc([N+](=O)[O-])cc2)o1`, the composite z-score in [1] is 0.105; in experiment [6], 0.315; in experiment [7], 0.165; in the experiment with Torsin-1A (Homo sapiens) [8], -0.0842; with Torsin-1A (Homo sapiens) [9] it was 0.376; in experiment [10], 2.19. The composite z-score in experiment [12] was -0.241. Moreover, the z-score is -1.88 (inactive) in experiment [2]; -0.982 (inactive) in [3]; -0.882 (inactive) in [4]; 0.61 (inactive) in experiment [5]; 0.609 (inactive) in experiment [11]; 0.687 (inactive) in experiment [13]. The z-score in experiment [14] was -0.129 (inactive); in experiment [15] it was 0.0448 (inactive); in experiment [16], -1.08 (inactive); in experiment [17], 0.248; in experiment [18] it was 0.304 (inactive); in experiment [19], 0.542 (inactive). Further, in experiment [20], the z-score worked out at 0.0589.
For `CCCC=C(CCC)[C@@H](NS(=O)(=O)CC12CCC(CC1=O)C2(C)C)c1ccc(C(=O)OC)cc1` (stereo not given in full), the composite z-score in [1] amounted to 0.0202; in experiment [6], 0.333; in experiment [7], 0.361; with Torsin-1A (Homo sapiens) [8], 0.924; with Torsin-1A (Homo sapiens) [9], 0.792; in experiment [10] it was 0.31. In experiment [12], the composite z-score stood at 0.0345. In addition, the z-score in [2] was -0.816 (inactive); in experiment [3], -1.06 (inactive); in experiment [4] it was -0.572 (inactive); in [5], 0.0711 (inactive); in experiment [11], -0.645 (inactive); in [13] it was -0.777 (inactive). The z-score in experiment [14] is -0.825 (inactive); in experiment [15], -0.399 (inactive); in [16], -1.81 (inactive); in experiment [17], 0.922; in experiment [18], 0.219 (inactive); in experiment [19], 0.669 (inactive). This molecule also had a z-score in [20] of 2.48.
`C=C[C@H](C)[C@H](OC(=O)Nc1ccc(SC)cc1)c1ccc(OCCO)cc1`: the composite z-score in experiment [1] is 0.448; in experiment [6] it was 0.374; in [7] it was -0.0221; with Torsin-1A (Homo sapiens) [8], 0.766; with Torsin-1A (Homo sapiens) [9] it was 0.937; in [10], 1.33. Also, the composite z-score in [12] was 0.329. Also, the z-score in experiment [2] was -3.53 (inactive); in experiment [3] it was 0.0722 (inactive); in experiment [4] it was 7.78 (inactive); in [5], 1.58 (inactive); in [11], -1.79 (inactive); in [13], 27.6 (active). Besides, the z-score in [14] is 15.6 (active); in [15], 1.91 (inactive); in experiment [16], 0.184 (inactive); in experiment [17] it was 1.58; in [18], -0.831 (inactive); in experiment [19] it was -0.356 (inactive). The z-score in experiment [20] is -0.756.
As for `COc1ccc([Si](C)(C)[C@H]2[C@H](CC(=O)N(CCO)Cc3ccccc3)O[C@@]3(C(=O)N(C)c4c(Br)cc(C)cc43)[C@@H]2C)cc1`, the composite z-score in [1] was 0.306; in [6], 0.527; in [7], -0.128; in the experiment with Torsin-1A (Homo sapiens) [8], 2.12; in the experiment with Torsin-1A (Homo sapiens) [9] it was 1.98; in experiment [10] it was 1.72. Moreover, the composite z-score in [12] was 0.0774. For the same molecule, the z-score in experiment [2] was -5.69 (inactive); in experiment [3], -1.43 (inactive); in experiment [4] it was 9.7 (active); in experiment [5] it was -2.49 (inactive); in [11], -0.0939 (inactive); in [13], 18.4 (active). Besides, the z-score in [14] was 3.21 (inactive); in experiment [15] it was 0.0319 (inactive); in [16], 1.11 (inactive); in experiment [17], 1.83; in experiment [18], -2.5 (inactive); in [19], -0.577 (inactive). Moreover, the z-score in experiment [20] is -0.876.
In the case of `COCCOC(=O)N1C(=O)[C@@]2(c3cc(C#CC4=CCCCC4)ccc31)[C@H](c1ccccc1OCCO)N1[C@H](c3ccccc3)[C@H](c3ccccc3)OC(=O)[C@H]1[C@@H]2C(=O)NC[C@H](O)c1ccccc1`, the composite z-score in [1] is 0.6; in [6] it was 0.423; in [7], -0.0428; with Torsin-1A (Homo sapiens) [8], 0.281; with Torsin-1A (Homo sapiens) [9], 0.501; in experiment [10], 2.13. The composite z-score in experiment [12] came to 0.457. In addition, the z-score in [2] was -4.97 (inactive); in [3], 0.819 (inactive); in [4], -0.329 (inactive); in [5] it was 0.083 (inactive); in experiment [11], -0.801 (inactive); in [13], 1.34 (inactive). For the same molecule, the z-score was 2.19 (inactive) in experiment [14]; -1.61 (inactive) in experiment [15]; 0.703 (inactive) in [16]; -0.0585 in [17]; 1.79 (inactive) in experiment [18]; 0.529 (inactive) in experiment [19]. The same molecule came in with a z-score in experiment [20] of 1.81.

The record behind these values is PubChem BioAssay.
